Assay results from PMC13541613, “GHT-SELEX demonstrates unexpectedly high intrinsic sequence specificity and complex DNA binding of many human transcription factors”.

What was measured:
Test in all cases: HT-SELEX; 20 mM HEPES pH 7, 140 mM KCl, 5 mM NaCl, 1 mM K2HPO4, 2 mM MgSO4, 100 uM EGTA, ZnSO4, 0.1% Tween20; room temperature, 1 h; high values mean tight binding
Details in all cases: protein: ivt; tags: eGFP (N-terminal); dsDNA, one strand shown
ZNF721 full-length = ZNF721 full-length (Homo sapiens, UniProt Q8TF20-2 1-923)
Chain of ZNF721 full-length (Q8TF20 other isoform, or with tags, fused parts or gaps): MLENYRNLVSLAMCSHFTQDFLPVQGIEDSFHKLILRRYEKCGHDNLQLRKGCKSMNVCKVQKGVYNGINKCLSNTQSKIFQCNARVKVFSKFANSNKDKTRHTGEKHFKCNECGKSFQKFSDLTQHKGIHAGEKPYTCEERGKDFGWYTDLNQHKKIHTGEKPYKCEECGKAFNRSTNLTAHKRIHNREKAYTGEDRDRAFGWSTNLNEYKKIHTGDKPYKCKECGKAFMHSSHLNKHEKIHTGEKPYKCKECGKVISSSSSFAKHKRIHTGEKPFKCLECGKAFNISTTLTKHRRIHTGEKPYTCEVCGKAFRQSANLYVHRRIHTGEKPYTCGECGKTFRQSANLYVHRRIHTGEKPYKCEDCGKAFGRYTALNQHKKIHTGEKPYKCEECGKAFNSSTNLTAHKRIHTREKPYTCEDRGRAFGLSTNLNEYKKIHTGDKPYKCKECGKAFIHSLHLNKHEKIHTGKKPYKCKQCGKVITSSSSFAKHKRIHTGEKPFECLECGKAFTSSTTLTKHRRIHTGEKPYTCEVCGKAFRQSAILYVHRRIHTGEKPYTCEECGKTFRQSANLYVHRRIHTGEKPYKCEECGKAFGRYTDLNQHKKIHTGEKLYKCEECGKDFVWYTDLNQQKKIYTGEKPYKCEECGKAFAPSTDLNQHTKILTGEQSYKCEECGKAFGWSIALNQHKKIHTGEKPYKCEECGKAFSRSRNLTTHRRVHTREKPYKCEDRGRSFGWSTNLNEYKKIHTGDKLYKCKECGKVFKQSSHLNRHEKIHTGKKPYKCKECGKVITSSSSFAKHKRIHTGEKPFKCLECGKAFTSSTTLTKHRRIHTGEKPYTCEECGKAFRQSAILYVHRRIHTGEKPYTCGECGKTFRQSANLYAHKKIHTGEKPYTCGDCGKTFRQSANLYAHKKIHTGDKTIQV
Summary of the method: (§1)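 A tagged transcription factor, either full-length or its DNA-binding-domain fragment, was made in HEK293 lysate or cell-free extract, immobilised on beads and incubated with a randomized 40-base DNA library for 1 h at room temperature in HEPES/KCl low-stringency buffer containing Tween20. Washed beads were heat-eluted, and the bound DNA was PCR-amplified over successive cycles and Illumina-sequenced at ~3 million 60 bp reads per sample. The binding signal is the relative k-mer count in selected reads, where a higher value means tighter binding.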

ZNF721 DBD1 = ZNF721 DBD1 (Homo sapiens, UniProt Q8TF20-2 29-461)
Chain of ZNF721 DBD1 (Q8TF20 17-449): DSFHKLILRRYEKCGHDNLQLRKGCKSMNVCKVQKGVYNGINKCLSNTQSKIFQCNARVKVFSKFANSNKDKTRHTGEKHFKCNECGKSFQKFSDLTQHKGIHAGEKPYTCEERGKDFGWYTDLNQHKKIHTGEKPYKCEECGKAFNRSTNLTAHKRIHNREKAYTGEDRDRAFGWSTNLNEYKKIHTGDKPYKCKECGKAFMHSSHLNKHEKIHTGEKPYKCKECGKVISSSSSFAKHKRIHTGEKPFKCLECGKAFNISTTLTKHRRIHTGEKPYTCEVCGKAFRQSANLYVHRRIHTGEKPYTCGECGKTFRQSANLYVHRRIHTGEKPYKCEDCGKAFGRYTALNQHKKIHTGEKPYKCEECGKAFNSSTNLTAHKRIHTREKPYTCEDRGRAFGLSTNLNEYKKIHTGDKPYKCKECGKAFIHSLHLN
Summary of the method: as §1

ZNF721 DBD2 = ZNF721 DBD2 (Homo sapiens, UniProt Q8TF20-2 395-923)
Chain of ZNF721 DBD2 (Q8TF20 383-911): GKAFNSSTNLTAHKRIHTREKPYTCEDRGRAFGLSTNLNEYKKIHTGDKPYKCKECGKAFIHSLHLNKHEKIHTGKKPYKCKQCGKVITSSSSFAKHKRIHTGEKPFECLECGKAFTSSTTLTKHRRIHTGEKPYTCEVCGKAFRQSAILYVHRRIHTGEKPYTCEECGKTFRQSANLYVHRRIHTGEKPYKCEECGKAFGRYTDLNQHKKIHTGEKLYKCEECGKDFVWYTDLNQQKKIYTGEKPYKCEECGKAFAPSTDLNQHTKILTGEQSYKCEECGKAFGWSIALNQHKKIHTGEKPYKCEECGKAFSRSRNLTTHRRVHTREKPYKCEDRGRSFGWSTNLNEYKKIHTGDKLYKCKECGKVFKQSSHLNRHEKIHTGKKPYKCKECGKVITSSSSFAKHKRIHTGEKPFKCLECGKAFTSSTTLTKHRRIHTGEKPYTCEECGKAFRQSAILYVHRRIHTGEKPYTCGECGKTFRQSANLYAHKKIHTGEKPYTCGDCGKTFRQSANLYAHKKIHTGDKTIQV
Summary of the method: as §1

Sequence | binding signal (ZNF721 full-length) | binding signal (ZNF721 DBD1) | binding signal (ZNF721 DBD2)
ACCCACCCCA | 0.167 relative 10-mer count | 0.00798 relative 10-mer count | 0.00515 relative 10-mer count
CCCCCCTACC | 0.127 relative 10-mer count | 0.00569 relative 10-mer count | 0.0036 relative 10-mer count
ACCCTCCCCC | 0.176 relative 10-mer count | 0.00766 relative 10-mer count | 0.00575 relative 10-mer count
CCTCCCCCTC | 0.15 relative 10-mer count | 0.00807 relative 10-mer count | 0.00467 relative 10-mer count
ACCCACCACC | 0.214 relative 10-mer count | 0.0104 relative 10-mer count | 0.00791 relative 10-mer count
ACGCCCACCC | 0.129 relative 10-mer count | 0.00486 relative 10-mer count | 0.00587 relative 10-mer count
CCGCACCCCC | 0.152 relative 10-mer count | 0.00569 relative 10-mer count | 0.00156 relative 10-mer count
AGGGTTTCCA | 0.106 relative 10-mer count | 0.00128 relative 10-mer count | 0.201 relative 10-mer count
ATAGCTTCAT | 0.118 relative 10-mer count | 0.158 relative 10-mer count | 0.00288 relative 10-mer count
CCATCCACCC | 0.109 relative 10-mer count | 0.00578 relative 10-mer count | 0.00467 relative 10-mer count
GGGGGGGGGA | 0.116 relative 10-mer count | 0.00486 relative 10-mer count | 0.00192 relative 10-mer count
ACCCCTCCAC | 0.11 relative 10-mer count | 0.00472 relative 10-mer count | 0.00419 relative 10-mer count
CCCCGCCCCC | 0.297 relative 10-mer count | 0.0122 relative 10-mer count | 0.00228 relative 10-mer count
ACACCCACCC | 0.171 relative 10-mer count | 0.0105 relative 10-mer count | 0.00336 relative 10-mer count
AAAAAAGCTA | 0.489 relative 10-mer count | 0.222 relative 10-mer count | 0.00276 relative 10-mer count
ACAGCGTACC | 0.193 relative 10-mer count | 0.00115 relative 10-mer count | 0.259 relative 10-mer count
CGCCCCTCCC | 0.158 relative 10-mer count | 0.00605 relative 10-mer count | 0.00336 relative 10-mer count
CCCACCTACC | 0.111 relative 10-mer count | 0.00573 relative 10-mer count | 0.00659 relative 10-mer count
CCACCCACCA | 0.237 relative 10-mer count | 0.00977 relative 10-mer count | 0.00791 relative 10-mer count
CGCCCGCCCC | 0.126 relative 10-mer count | 0.00408 relative 10-mer count | 0.00144 relative 10-mer count
CCACCGACCC | 0.107 relative 10-mer count | 0.00482 relative 10-mer count | 0.0036 relative 10-mer count
CCCGCCACCC | 0.304 relative 10-mer count | 0.0125 relative 10-mer count | 0.00252 relative 10-mer count
CCCTCACCCC | 0.193 relative 10-mer count | 0.00862 relative 10-mer count | 0.00276 relative 10-mer count
CCCATCCCCC | 0.185 relative 10-mer count | 0.00716 relative 10-mer count | 0.00312 relative 10-mer count
AAAAAAAAGC | 0.653 relative 10-mer count | 0.113 relative 10-mer count | 0.125 relative 10-mer count
CAGGGGTGGG | 0.103 relative 10-mer count | 0.00482 relative 10-mer count | 0.00419 relative 10-mer count
CCACCCCTCC | 0.209 relative 10-mer count | 0.0108 relative 10-mer count | 0.00491 relative 10-mer count
